Sm TGR block: qHTS Assay for the Inhibitors of Schistosoma Mansoni Peroxiredoxins. purified TGR, DTNB reduction, TNB absorbance 405 nm. Potency, µM (top dose mostly 114 µM), usual class: inhibitors. 3% of 360,000 active; also: nearly all actives have a fitted effect of over 60% in size
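First, TGR (20 nM dispensed) and NADPH were mixed with compound. Second, a 15 min room-temperature incubation followed. Third, further NADPH and then DTNB were added to start the reaction. Finally, TNB absorbance was monitored kinetically.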
NS1 function inh: qHTS Assay for Inhibitors of Influenza NS1 Protein Function; 0.4% of 270,000 active; AID 2326, 2010; Potency, µM (top dose mostly 46.1 µM); calls by dose curve; also: actives are rising curves; nearly all actives have a fitted effect of over 50% in size
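Recovery from NS1-induced slow growth read by OD600 in budding yeast switched to galactose assay medium (pH 6.0, -URA) at 1:100 dilution. Compound 23 nl per well; the matching strain lacking NS1 serves as control.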
Pf growth 96h: Primary qHTS for delayed death inhibitors of the malarial parasite plastid, 96 hour incubation. P. falciparum luciferase reporter growth, 96 h. Potency, µM (top dose mostly 28.7 µM), usual class: inhibitors. 6.9% of 320,000 active
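Plates of compound plus infected erythrocytes (2% hematocrit, 0.05% parasitemia final) incubate 96 hours, 37 C, 5% CO2. Detection reagent added; reduced luminescence from the parasites' luciferase reporter flags inhibition.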
Pf growth 48h: Primary qHTS for delayed death inhibitors of the malarial parasite plastid, 48 hour incubation. P. falciparum luciferase growth in erythrocytes, 48 h. Potency, µM (top dose mostly 28.7 µM), hits mostly inhibitors. 5.9% of 310,000 active
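Firefly luciferase activity from engineered P. falciparum reports growth; inhibitors lower the luminescent signal. Cultures contained 2% hematocrit erythrocytes at 0.1% final parasitemia.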
AMA1 RON2 block: qHTS for Inhibitors of AMA1-RON; Towards Development of Antimalarial Drug Lead: Primary Screen | Plasmodium falciparum AMA1 (3D7) - RON2 peptide interaction | AlphaScreen AMA1-biotinylated RON2 peptide binding | Potency, µM (titrated, usually from 58.2 µM), most hits filed as inhibitors | 0.2% of 360,000 active | AID 720542, 2013; also: nearly all actives have a fitted effect of over 45% in size
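AMA1 (3D7) with his tag at 25 nM final met compounds first, then biotinylated RON2 peptide at 25 nM; detection used donor plus acceptor beads, 10 µg/mL apiece, read by AlphaScreen after 30 min at room temperature.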
A number is an active result; n = inactive; u = inconclusive; x = no result shown; [ ] = dose if it differs, or a comment. Compounds with a hit are over-represented: about 11% of the library has one in this group of screens. Unless noted, calls follow the shape of the dose curve; as a rule, active = well fitted curve in the direction sought with a large enough effect; inconclusive = small, poorly fitted or top-dose-only effect, or another doubt; inactive = no such curve, though single readings can be large; an effect the other way counts as inactive or inconclusive.

SMILES | Sm TGR block | NS1 function inh | Pf growth 96h | Pf growth 48h | AMA1 RON2 block
CCOC(=O)CC(c1ccc(N)cc1)n1c(C)ccc1C (stereo not given) | u | n | u | u | n
CCNS(=O)(=O)c1cc(OC)ccc1OC | n | n | u | x | n
Cc1ccc(CNC(=O)CCC2CCCN(C(=O)c3ccc4c(c3)OCO4)C2)o1 (stereo not given) | 14µM | n | n | n | n
Cc1ccc(CNC(=O)C2CCCN(S(=O)(=O)c3cccc4nsnc34)C2)cc1 (stereo not given) | n | x | x | x | x
O=C(Nc1ccc(C(=O)OC2CCCCC2)cc1)c1ccncc1 | n | n | 5.2µM | n | n
CCOc1ccc(CNC(=O)c2sc3nc(C)cc(C)c3c2-n2cccc2)cc1 | n | x | x | x | x
CC[C@H]1C/C=C\Cc2ccccc2[C@@H](C(=O)C[C@@H](O)CC(C)=O)OC1=O | x | x | x | x | n
COc1ccc(-n2nc(C(=O)NCCc3ccc(Cl)cc3)c3c4ccccc4n(C)c3c2=O)cc1 | n | x | x | x | x
CC(C)(C)N(Cc1ccccc1)C(=O)COC(=O)c1ccc(S(=O)(=O)N2CCOCC2)cc1 | x | x | x | x | n
C=CCn1c(=O)c2ccccc2n2c(SCc3nc(N)nc(Nc4ccccc4C)n3)nnc12 | n | u | u | 8.3µM | n
C=CCNC(=O)c1c(CSc2ccccc2)noc1C(=O)NCc1ccccc1 | n | n | u | u | n
CN1C=CC(=CC=C2C=CC(=O)C=C2)C=C1 | n | n | 1.9µM | 4.7µM | n
CCc1cc(=O)oc2c3c(cc(OCC(=O)N[C@H](C(=O)O)[C@H](C)CC)c12)OC(C)(C)CC3 | n | n | u | u | n
CC1=C(C(N)=O)C(c2ccccn2)n2nc(-c3ccccc3Cl)nc2N1 (stereo not given) | n | n | 10.4µM | n | n
COc1ccc(C(=O)NC2CCc3ccccc32)cc1OC1CCN(C(C)=O)CC1 (stereo not given) | n | n | 13.1µM | u | n
Cc1cccc(Oc2nc(-c3ccccn3)nc3ccccc23)c1 | n | n | 2.62µM | 1.85µM | n
CC(C)(C)C(=O)Nc1ccc2nc(SCCOc3ccccc3Cl)sc2c1 | n | x | x | x | x
O=C(c1ccccc1)N1CCC(c2nc(-c3ccc(S(=O)(=O)NCC4CCCO4)cc3)no2)CC1 (stereo not given) | n | n | x | n | n
O=C(NCc1cccnc1)C1CCCN(Cc2cnn(-c3ccccc3)c2-n2cccc2)C1 (stereo not given) | n | n | 12µM | x | n
CCOC(=O)c1ccc(NC2=CC(=O)C(=O)c3ccccc32)cc1 | n | n | n | 5.86µM | n
C/C=C(\C)C(=O)NCCN1C2=NC[C@H](C)N2C[C@@H]1Cc1ccc(OC)cc1 | n | n | n | n | n
O=C(N/N=C/c1c(O)n(Cc2ccccc2)c(=O)[nH]c1=O)c1ccccc1O | 25µM | u | u | n | n
COc1ccc(OC(C)C(=O)Nc2ccc([N+](=O)[O-])cc2)cc1 (stereo not given) | n | n | 15µM | u | n
COc1cc(NC(=S)NCC2CCCO2)c(OC)cc1Cl (stereo not given) | u | n | 8.28µM | n | n
N#Cc1ccc(Oc2ccc(-c3cnc4ccccc4n3)cc2)cc1C#N | n | n | n | n | n
SMILES | Sm TGR block | NS1 function inh | Pf growth 96h | Pf growth 48h | AMA1 RON2 block
COC(=O)[C@@]12CCCN1[C@H](c1ccc(-c3ccc4c(c3)OCO4)cc1)[C@H]1C(=O)N(C)C(=O)[C@H]12 | x | x | x | x | n
COc1ccc2cc3cc(C(=O)N4CCCC(C)C4)oc3nc2c1 (stereo not given) | n | n | 11.7µM | n | n
O=C(CSc1nnc(Cc2ccccc2)n1Cc1ccco1)NC12CC3CC(CC(C3)C1)C2 | n | n | x | u | n
COC(=O)c1sc(-c2ccccc2)cc1NC(=O)Nc1ccc(F)cc1 | n | x | x | x | x
Cc1cccc(-c2nnc(NC(=O)c3ccc(N4C(=O)CCC4=O)cc3)s2)c1 | n | n | 4.7µM | u | n
O=C(Cc1ccc(S(=O)(=O)N2CCCC2)s1)N1CCN(c2ccccc2)CC1 | n | x | u | n | n
Fc1ccc(CSc2ccc(-c3ccc4c(c3)OCO4)nn2)cc1 | n | n | n | n | n
Cc1ccc(/C=C2\SC(=S)N(CCCC(=O)Nc3ccccc3C(=O)O)C2=O)cc1 | n | n | u | n | n
Cc1cccc(NC2=C(NCCO)C(=O)c3ccccc3C2=O)c1 | n | n | n | 4.65µM | u
CCN(CC)c1ccc(/C=N/N(c2ccccc2)c2ccccc2)c(O)c1 | n | n | 7.4µM | u | n
O=[N+]([O-])c1nn(-c2ccccc2)n(O)c1=NCCc1ccccc1 | n | n | n | 4.1µM | n
CCN(CC)S(=O)(=O)c1ccc(O)c(C(=O)OCC(=O)N2CCCC2)c1 | n | n | n | n | n
Cc1cc2c(OCC(O)CNCc3ccco3)cccc2[nH]1 (stereo not given) | n | n | 3.3µM | 2.9µM | n
CC(=O)c1cccc(N(CC(=O)N2CCCC2)S(C)(=O)=O)c1 | 45µM | n | x | n | n
